Unmarked numbers belong to inactive results. The call rests on the fitted dose curve; in most records, active means well fitted curve in the direction sought with a large enough effect; inconclusive means small, poorly fitted or top-dose-only effect, or another doubt; inactive means no such curve, though single readings can be large or run the other way.
Target: Thyrotropin receptor (Homo sapiens) (UniProt P16473)
Assay: qHTS Assay for Antagonists of the Thyroid Stimulating Hormone Receptor (AID 488980); further: 0% is about no effect
Settings: TSHR-expressing cells, cAMP antagonist read-out; series mostly up to 57.5 µM; activity, negative = inhibition: at the top concentration
Source text: TSH is an alpha/beta heterodimeric glycoprotein hormone secreted from the anterior pituitary gland which belongs to the glycoprotein hormone family. The actions of TSH are mediated by a seven-transmembrane receptor, which upon TSH binding couples preferentially to the G-alpha (s) protein (Gs), resulting in activation of adenylate cyclase and increase in cyclic adenosine 3', 5' monophosphate (cAMP). The TSH receptor (THSR) is mainly expressed in thyroid follicular cells and regulates their growth and function. This cell based assay was conducted on a TSHR transfected HEK 293 cell line, measuring cAMP stimulation using antibody-based Homogeneous Time Resolved Fluorescence (HTRF).
Our goal is to identify small molecules that will inhibit (antagonize) the thyroid-stimulating hormone receptor (TSHR), a member of the 7 transmembrane-spanning receptor (7TMR) family of cell surface receptors. TSHR-mediated hyperthyroidism is important in thyroid pathology. The development of small molecule antagonists of TSHR may lead to therapeutic approaches for TSHR-mediated hyperthyroidism caused by constitutively activating mutations or stimulating auto-antibodies associated with Graves' disease. Graves' disease is the leading cause of hyperthyroidism and is caused by autoantibodies that stimulate TSHR (TsAbs) causing thyroid growth and unregulated overproduction of thyroid hormones and existing treatments have liabilities (agranulocytosis). In addition, TSHRs are known to be expressed in multiple extrathyroidal tissues including bone, brain, kidney, testis, fat and cells of the immune system but the role of the TSHR in these tissues is not clear. Therefore, TSHR antagonists/inverse agonists could be used as probes of extrathyroidal TSHR function. Finally, TSHR inverse agonists, which are a subclass of antagonists that inhibit agonist-independent (or basal or constitutive) TSHR signaling, could be used to inhibit TSH-independent signaling in patients with recurrent or metastatic thyroid cancer who are receiving thyroid hormone to suppress TSH.
An anti cAMP antibody contains a fluorescent cryptate tag (excitation 337 nm; emission 620 nm) and the acceptor is cAMP-d2 (excitation 620 nm; emission 665 nm). When antibody and cAMP-d2 interact and are excited by a 337 nm light, a FRET occurs resulting in emission at 665 nm. The assay is competition between cAMP-d2 and cAMP (from the cell lysate). The homogeneous protocol allows for one step dispense after stimulation that is automation friendly.
Step, Parameter, Value, Description
1, Cells, 3 uL, 2000 TSHR freshly harvested cells/well 1536 TC treated White solid bottom plate (Cells resuspended in 10 mM HEPES buffered HBSS and 70 uM RO 20-1724)
2, Compound, 23 nL, Libraries and controls
3, Compound, 1 uL, EC80 TSH (4 nM final)
5, Reagent, 2 uL, cAMP antibody diluted 1:20 in lysis buffer
6, Time, 30 minutes, Room temperature
7, Detector, HTRF settings, Viewlux

Sequence of Thyrotropin receptor (Homo sapiens) (P16473 whole entry, looked up): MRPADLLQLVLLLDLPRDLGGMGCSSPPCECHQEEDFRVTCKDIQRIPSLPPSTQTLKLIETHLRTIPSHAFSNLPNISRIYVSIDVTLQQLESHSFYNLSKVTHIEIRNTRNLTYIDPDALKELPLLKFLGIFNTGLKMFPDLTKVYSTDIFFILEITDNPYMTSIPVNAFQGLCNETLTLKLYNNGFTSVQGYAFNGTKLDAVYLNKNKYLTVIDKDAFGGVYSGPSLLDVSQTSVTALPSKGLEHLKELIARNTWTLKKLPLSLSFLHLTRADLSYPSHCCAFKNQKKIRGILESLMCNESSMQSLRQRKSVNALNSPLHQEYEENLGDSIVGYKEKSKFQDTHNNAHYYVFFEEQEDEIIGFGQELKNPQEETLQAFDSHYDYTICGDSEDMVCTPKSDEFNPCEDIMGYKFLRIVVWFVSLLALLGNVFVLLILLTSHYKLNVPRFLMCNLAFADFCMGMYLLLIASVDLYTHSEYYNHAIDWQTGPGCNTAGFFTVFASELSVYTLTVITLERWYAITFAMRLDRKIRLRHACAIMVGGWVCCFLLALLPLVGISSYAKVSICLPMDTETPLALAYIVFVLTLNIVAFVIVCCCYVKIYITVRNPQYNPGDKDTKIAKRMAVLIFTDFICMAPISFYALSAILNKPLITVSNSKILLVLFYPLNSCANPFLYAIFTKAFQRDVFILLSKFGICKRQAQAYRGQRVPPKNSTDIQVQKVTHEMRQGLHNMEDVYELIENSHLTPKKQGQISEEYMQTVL

Structure (SMILES)	activity, negative = inhibition
C=C1C(=O)O[C@@H]2[C@H]3O[C@]3(C)CCC=C(C)CC[C@@H]12	-0.519%
C[C@H](O)C(=O)C1=Nc2c(nc(N)[nH]c2=O)NC1	0.0078%
O[Si](CCCN1CCCCC1)(c1ccc(F)cc1)C1CCCCC1 (stereo not given)	-0.525%
COc1cccc(OC)c1OCCNCC1CSc2ccccc2O1 (stereo not given)	-0.637%
CCn1c(=O)[nH]c2cc(Cl)c(Cl)cc21	-0.321%
N[C@H](C(=O)O)[C@H]1C[C@@H]1C(=O)O	-0.188%
CCCCC[C@H](CC(=O)NO)C(=O)N[C@H](C(=O)N1CCC[C@H]1CO)C(C)C	-2.2%
O=C(O)C1=CCNCC1	0.049%
CC(C)(C)c1cc(/C=C(\C#N)C(N)=S)cc(C(C)(C)C)c1O	-1.02%
NC1CCN(O)C1=O (stereo not given)	-2.69%
CCC1(O)CC2CN(CCc3c([nH]c4ccccc34)[C@@](C(=O)OC)(c3cc4c(cc3OC)N(C=O)C3[C@]45CCN4CC=C[C@@](CC)([C@@H](OC(C)=O)[C@]3(O)C(=O)OC)[C@H]45)C2)C1 (stereo not given in full)	-2.79%
N[C@H]1CONC1=O	-1.68%
Cn1c(=O)c2c(nc(/C=C/c3cccc(Cl)c3)n2C)n(C)c1=O	-1.33%
Cc1nc(N=Nc2ccc(S(=O)(=O)O)cc2S(=O)(=O)O)c(COP(=O)(O)O)c(C=O)c1O	-1.99%
O=C(O)Cc1c[nH]c2ccc(O)cc12	-1.03%
CC1CCN(CC[C@H]2CCCN2S(=O)(=O)c2cccc(O)c2)CC1	-1.65%
CCN1C(=O)C=CC1=O	0.337%
CC(C)(C)NCC(O)COc1cccc2[nH]c(=O)[nH]c12 (stereo not given)	-0.102%
O=C1NC(=O)c2cc(Nc3ccccc3)c(Nc3ccccc3)cc21	-3.06%
Nc1ncnc2c1ncn2C1CCCC1	-1.98%

Structure (SMILES)	activity, negative = inhibition
N=S(=O)(O)Cc1noc2ccccc12	-1.32%
CCCCOc1cc(CC2CNC(=O)N2)ccc1OC (stereo not given)	0.4%
NC(N)=N[C@@H](CCC(=O)O)C(=O)O	-2.12%
CN1CCC2(CCN3CCc4c(oc5ccccc45)C3C2)N(C)C1=O (stereo not given)	-1.28%
N[C@@H](CCCC(=O)O)C(=O)O	-0.458%
CC1CNCCN1S(=O)(=O)c1cccc2cnccc12 (stereo not given)	0%
CCC1(O)CC2CN(CCc3c([nH]c4ccccc34)[C@@](C(=O)OC)(c3cc4c(cc3OC)N(C)C3[C@]45CCN4CC=C[C@@](CC)([C@@H](OC(C)=O)[C@]3(O)C(=O)OC)[C@H]45)C2)C1 (stereo not given in full)	-2.46%
O=C(O)Cc1ccc(O)c(O)c1	-0.0783%
CC[C@@H]1Cc2cc(O)ccc2C2=C1c1ccc(O)cc1C[C@H]2CC	-1.49%
CCCCCCCCCC[Si](C)(C)CCC(=O)NC(Cc1ccc(C)cc1)c1ccccc1 (stereo not given)	-1.71%
CC(C)NCC(O)COc1ccc(CC(N)=O)cc1 (stereo not given)	-1.29%
Cn1cc(C(F)(F)F)nc1-c1ccc(OCC(O)CNCCOc2ccc(O)c(C(N)=O)c2)cc1 (stereo not given)	-0.125%
CCCc1c(-c2ccc(O)cc2)nn(-c2ccc(O)cc2)c1-c1ccc(O)cc1	-0.478%
NC1(C(=O)O)CCc2cc(C(=O)O)ccc21 (stereo not given)	-2.56%
COc1cc(CC(=O)O)ccc1O	-0.234%
O=C(O)c1cc(=O)cc(C(=O)O)[nH]1	-1.53%
Cn1c(=O)c2[nH]c(C3CCCC3)nc2n(C)c1=O	0.228%
CC(=O)/C(C)=N/O	-1.99%
O=C(c1ccc2c(c1)OCCO2)N1CCCCC1	-0.934%
CC(/C=C/c1cccc(Oc2ccc(F)cc2)c1)N(O)C(N)=O (stereo not given)	-0.0548%

— PubChem BioAssay (NCATS)
